Sfp inh = Sfp phosphopantetheinyl transferase inhibition; Q9F4F7; Biochemical Sfp PPTase activity, qHTS; Potency, µM, for inactives: largest response in the series, negative = inhibition, usual class: inhibitors; actives 3.5% (n = 310,000); AID 1490;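 note: the enzyme is Sfp with the accession as filed and its product quenches rhodamine fluorescence; 0% = enzyme reaction without inhibitor and -100% = no enzyme wells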
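Sfp 15 nM + cpd, 15 min RT; start w/ rhodamine-CoA 5 uM, BHQ-2-YbbR 12.5 uM (final); 50 mM Hepes pH 7.6, 10 mM MgCl2, 0.01% NP-40, 0.01% BSA; read 525/598 nm at 0 and 30 min.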
HP1b binding inh = blocks HP1-beta chromodomain binding to methylated histone tails; actives 0.56% (n = 390,000); Potency, µM (titrated, usually from 114 µM), for the others: top-dose activity change, negative = inhibition, actives largely listed as inhibitors; AlphaScreen HP1-beta / biotin-H3K9me3 peptide binding; P83916; note: nearly all actives have a fitted effect of over 70% in size
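HP1-beta protein (50 nM final) preincubated 30 min at room temperature with biotinylated H3(1-18)K9me3 peptide (50 nM) in PBS pH 7.4, 0.01% Tween-20, then compound added for 30 min. AlphaScreen streptavidin donor/nickel chelate acceptor beads (10 ug/mL final), 30 min dark, luminescence read.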
G9a inh = blocks human histone lysine methyltransferase G9a. Potency, µM (highest dose often 102 µM), for the others: at the highest dose activity, negative = inhibition, actives largely listed as inhibitors. Q96KQ7. G9a H3K9 monomethylation, AlphaScreen, 2 h. actives 8.8% (n = 350,000). AID 504332; note: % is set by controls: 0 for no effect and ±100 for the full control effect; nearly all actives have a fitted effect of over 75% in size
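Methyltransferase reactions run at room temperature for 2 h (20 nM enzyme, 500 nM biotin-H3K9 peptide, 20 uM SAM) after a 15 min compound preincubation; product detected by AlphaScreen beads and anti-H3K9me1 antibody.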
JMJD2A Tudor inh = inhibitors of human JMJD2A Tudor domain; O75164; actives 4.4% (n = 390,000); AlphaScreen JMJD2A-Tudor / H3K4me3 peptide binding; Potency, µM (series often up to 114 µM), inactives show at the highest dose activity change, negative = inhibition, most hits filed as inhibitors; note: % is set by controls: 0 for no effect and ±100 for the full control effect; nearly all actives have a fitted effect of over 50% in size
BAZ2B block = BAZ2B (human) inhibition | AlphaScreen BAZ2B-H3K14Ac peptide displacement | Potency, µM (doses to about 114 µM), without a hit: top-dose activity change, negative = inhibition, most hits filed as inhibitors | actives 4.4% (n = 360,000) | AID 504333; note: % is set by controls: 0 for no effect and ±100 for the full control effect; nearly all actives have a fitted effect of over 60% in size
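AlphaScreen displacement of biotin-H3(5-23)K14Ac peptide (50 nM final) from BAZ2B (50 nM final) in PBS pH 7.4, 0.01% Tween-20; complex preformed 30 min RT, then compounds (top 110 uM) 30 min RT, beads 20 min dark.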
Starred values were filed as active, the others as inactive; ? = inconclusive; · = no result given; [ ] = remark or other dose. Only some compounds are listed: those with a hit (about 12% of all), similar ones and a draw of the others. Calls come from the whole dose curve; as a rule, active = well fitted curve in the direction sought with a large enough effect; inconclusive = small, poorly fitted or top-dose-only effect, or another doubt; inactive = no such curve, though single readings can be large; an effect the other way counts as inactive or inconclusive. Potency is the fitted concentration of half-maximal effect.

SMILES	Sfp inh	HP1b binding inh	G9a inh	JMJD2A Tudor inh	BAZ2B block
COc1ccc(-c2csc3nc(-c4ccc(Cl)cc4)oc(=O)c23)cc1	·	33%	-21%[59 µM]	0%	3%
CC(=O)N1CCCc2cc(S(=O)(=O)N3CCCC(C(=O)Nc4ccc(C)c(C)c4)C3)ccc21 (stereo not given)	·	9%[57 µM]	-2%[59 µM]	-24%	-18%
NC(=O)CSc1nnc(NC(=O)c2ccc(S(=O)(=O)N3CCCCC3)cc2)s1	·	51%	6.3µM*	-9%	6%
O=C(Nc1cccc(F)c1)c1ccc(Br)o1	-22%	16%	28µM*	-27%	-13%
O=[N+]([O-])c1ccc(N2CCN(CCOCCO)CC2)c([N+](=O)[O-])c1	-22%	?	·	7.9µM*	32µM*
COc1cnc(SC(C)C)[nH]c1=O	-17%	31%	·	-20%	0%
O=C(O)c1cc(N2CCCC2)ccn1	·	-5%	·	3.2µM*	·
CCCCNC(=S)Nc1ccccc1Cc1ccccc1	4%	13%	0%	-25%	50µM*
COc1ccc(NC(=O)c2ccc(NC(=O)c3nc4nccc(C)n4n3)cc2)cc1	·	38%	·	4%	·
COc1ccc(C(=O)CCN2CCCCCC2)cc1	?	25%	8.9µM*	-8%	-7%
Fc1ccccc1CNCCC(Cc1ccccc1)c1ccc2c(c1)OCO2 (stereo not given)	-3%	-4%	?	-24%	-31%
O=C1OCC(CO)(CO)N=C1NNc1ccccc1Cl	-18%	-6%	5.6µM*	?	-5%
CC(C)Cn1c(S(=O)(=O)O)nc2ccccc21	3%	27%	·	-26%	-20%
COc1ccc2oc(=O)c(C(=O)NCCc3c(C)[nH]c4c(Cl)cccc34)cc2c1	·	28%	-2%[59 µM]	-22%	-16%
CCSc1ccc2nnc(-c3cccc(F)c3)n2n1	?	-37%	4µM*	79µM*	11%
CC(=O)NC(c1cccs1)c1cc(Cl)c2ccccc2c1O (stereo not given)	·	12%	3%[0.501 µM]	-27%	-3%
COC(=O)c1sc(=S)n(-c2cc(F)ccc2F)c1N	50µM*	?	12%[0.501 µM]	?	56µM*
O=C1CCn2c1c(O)c1ccccc1c2=O	·	-14%	·	35µM*	·
CN1CCC(NC(=S)Nc2cccc([N+](=O)[O-])c2)CC1	-4%	6%	45µM*	-13%	-20%
C/C(=N\NC(=O)c1nnn(-c2nonc2N)c1CN1CCCCC1)c1ccccc1O	3%	21%	11%	?	45µM*
O=C1NC(=Nc2ccc(O)cc2)S/C1=C\C=C\c1ccco1	-26%	-8%	50µM*	-8%[11.4 µM]	?
CN(CCCNC(=O)c1ccc(N2CCCC2=O)cc1)c1ccccc1	-25%	11%	10µM*	?	-34%
Cc1cccc(C(=O)NC(=S)NNC(=O)COc2ccc(Cl)cc2)c1	?	?	3.2µM*	?	-16%
COC(=O)c1ccc(N2NC(=O)/C(=C/c3cc(OC)c(O)c(OC)c3)C2=O)cc1	-28%	?	2.8µM*	?	45µM*
CCOC(=O)c1ccc(CN(Cc2ccc(Br)cc2)S(=O)(=O)c2cccc(Cl)c2C)cc1	·	8%	27%[59 µM]	13%	0%
SMILES	Sfp inh	HP1b binding inh	G9a inh	JMJD2A Tudor inh	BAZ2B block
Cc1ccnn1CCSCC(=O)O	7%	26%	-3%	-9%	5%
COc1ccccc1NC(=O)CSc1nnc(Cc2ccccc2)o1	9%	7%	14µM*	-20%	2%
COc1ccc(/C=C/C2=CC(C)(C)NC(=S)N2)cc1OC	13%	16%	45µM*	-35%	·
Cc1c(C=NCCOCc2ccccc2)cnn1C	7%	45%	-3%[12.7 µM]	8%	0%
CNC(=S)N(C)/N=C1/C(=O)N(Cc2c(Cl)cccc2Cl)c2ccccc21	·	-49%	-20%[12.7 µM]	5µM*	25µM*
O=S(=O)(c1ccc(SCCOc2ccccc2Cl)nc1)N1CCCC1	·	113%	-16%[59 µM]	41%	33%
Cc1nn(Cc2ccc(Cl)cc2)c(C)c1NC(=O)CSc1nc2c(c(C(F)(F)F)n1)CCc1ccccc1-2	35µM*	3%	15%[0.501 µM]	-29%	6%
Nc1ccccc1C(=O)Nc1cccc2ccccc12	14%	30%	·	-24%	-4%
O=C1c2cccnc2-c2ncccc21	-3%	21%	·	-5%	2%
S=c1[nH]nc(COc2ccccc2)n1Cc1ccccc1	-13%	4%	3.5µM*	89µM*	-3%
COc1cccc(/C=C2\SC(=S)N(C(C(=O)O)c3ccccc3)C2=O)c1OC (stereo not given)	79µM*	?	?	?	?
S=c1[nH]cc(-c2ccc(Cl)cc2)n1Cc1ccccc1	-6%	71%	?	-2%[11.4 µM]	-10%
CC(=O)c1ccc(NS(=O)(=O)c2ccc3[nH]c4c(c3c2)CCCCCC4)cc1	·	19%[57 µM]	-47%[59 µM]	-34%	?
Cc1cc(C(=O)COc2cccnc2[N+](=O)[O-])c(C)n1Cc1cccs1	-10%	-14%	?	?	?
CC1(CCc2ccccc2)NC(=O)N(Cc2cc([N+](=O)[O-])cc3c2OCOC3)C1=O (stereo not given)	13%	24%	?	-19%	-23%
Cc1[nH]c(=O)[nH]c(=O)c1S(=O)(=O)NCCc1ccc(S(N)(=O)=O)cc1	14%	17%	6%[59 µM]	23%[11.4 µM]	0%
Cc1ccc(C2NC(=O)c3sc(=S)n(-c4ccccc4)c3N2)cc1 (stereo not given)	40µM*	34%	?	-11%	-12%
Cn1nccc1C(=O)NC(=S)Nc1cc(Cl)cc(Cl)c1	-82%	-7%	?	22µM*	-16%
COc1cc(-c2nnc(SCCOc3ccccc3)o2)cc(OC)c1OC	·	43%	-23%[59 µM]	-13%	3%
COc1ccc(C(=O)/C=C/C(=O)N(CC(=O)NC2CCCCC2)CC2CCCO2)c(O)c1 (stereo not given)	3.2µM*	-5%	8.9µM*	-20%	-30%
Cc1cc(/C=N/n2cnnc2)c(C)n1-c1ccc(OCc2ccccc2F)cc1	-17%	?	?	56µM*	?
COC(=O)C1=C(C(=O)OC)[C@@H]2N(C)c3ccc(OC)cc3[C@@]23C[C@@H](C(=O)OC)N(C(=O)c2cccs2)C3=N1	11%	?	40µM*	?	50µM*
Cc1ccc(S(=O)(=O)N(C)C)cc1NC(=S)Nc1ccc2cn[nH]c2c1	-8%	10%	?	-8%	·
CC(c1nnc(SCC(=O)Nc2cccnc2Cl)n1-c1ccccc1)N(C)C (stereo not given)	-11%	26%	21%[59 µM]	1%	-5%
C=CCn1c(SCCN2CCOCC2)nc2c1c(=O)[nH]c(=O)n2C	-6%	30%	-34%[12.7 µM]	1%	13%
O=C(Nc1nnc(CCN2CCCCC2)s1)c1ccccc1	-4%	28%	-5%[59 µM]	1%	-27%

Source: PubChem BioAssay (National Center for Advancing Translational Sciences (NCATS))
